Consider 26 compounds from PubChem BioAssay (Tox21).

Structures are written as SMILES. Records with an inconclusive call do not appear. Active and inactive are the calls of the source. Unless noted, the call rests on the fitted dose curve; in most records, active means well fitted curve in the direction sought with a large enough effect in the repeat runs; inconclusive means weak or mixed curves; inactive means no such curve, though single readings can be large; an effect the other way counts as inactive or inconclusive.

Test [1] can be described thus: qHTS assay to identify small molecule antagonists of the estrogen related receptor (ERR) signaling pathway from Tox21 library - cell viability counter screen (AID 1224834). Further: nearly all actives have a fitted effect of over 30% in size. Further: potency means the concentration at half of the fitted maximal effect. The method in brief: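 After 17.5 h of compound exposure at 37 C, ERR cells are incubated with CellTiter-Fluor for 30 min and fluorescence intensity serves as the viability measure.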
In test [2] the target is Luciferin 4-monooxygenase (Photinus pyralis) (UniProt P08659). Briefly: qHTS assay to identify small molecule inhibitors of firefly luciferase (AID 1224835). Further: nearly all actives have a fitted effect of over 25% in size. Further: potency means the concentration at half of the fitted maximal effect. The procedure, abridged: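 Biochemical qHTS: compounds run as interplate titrations against purified firefly enzyme, with D-luciferin and ATP each at its KM concentration. Light output recorded by CCD imaging.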
Background: qHTS replaces the single test concentration by a dilution series.

Test [3] can be described thus: qHTS assay to identify small molecule agonists of the constitutive androstane receptor (CAR) signaling pathway - cell viability counter screen (AID 1224836). Further: nearly all actives have a fitted effect of over 45% in size. Further: potency means the concentration at half of the fitted maximal effect. The procedure, abridged:
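Fluorescence from CellTiter-Fluor indicates live cells after 23 h exposure. The human hepatoma line expresses hCAR and a CYP2B6-2.2kb reporter. Incubation medium contains 0.75 uM PK11195 (final).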

Test [4] can be described thus: qHTS assay to identify small molecule antagonists of the constitutive androstane receptor (CAR) signaling pathway - cell viability counter screen (AID 1224837). Further: nearly all actives have a fitted effect of over 45% in size. Further: potency means the concentration at half of the fitted maximal effect. The method in brief: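 Counter screen run in HepG2-CYP2B6-hCAR cells: 4 hr settle, compound titration (15 concentrations) with 50 nM CITCO, 23 hr at 37 C/5% CO2, CellTiter-Fluor fluorescence.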
Test [5] deals with Nuclear receptor subfamily 1 group I member 3 (Homo sapiens) (UniProt Q14994). Briefly: qHTS assay to identify small molecule antagonists of the constitutive androstane receptor (CAR) signaling pathway (AID 1224838).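 Further: HepG2 cells stably expressing hCAR with CYP2B6 luciferase reporter stimulated by CITCO; nearly all actives have a fitted effect of over 40% in size.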 Further: potency means the concentration at half of the fitted maximal effect. The procedure, abridged:
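Cell line: HepG2 double-stable for hCAR and CYP2B6-2.2kb reporter. Agonist: CITCO, 50 nM final. Compounds: 15 concentrations, 24 h, 37 C. Detection: ONE-Glo luminescence.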

The target is the same in test [6]. Briefly: qHTS assay to identify small molecule agonists of the constitutive androstane receptor (CAR) signaling pathway (AID 1224839). Further: nearly all actives have a fitted effect of over 15% in size. Further: potency means the concentration at half of the fitted maximal effect. The procedure, abridged: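 Stable hCAR/CYP2B6-2.2kb HepG2 line in DMEM with 10% FBS; compounds (15 concentrations) and 0.75 uM PK11195 final, 24 h at 37 C/5% CO2, then ONE-Glo luminescence after 30 min.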
Test [7] can be described thus: qHTS assay to identify small molecule antagonists of the estrogen related receptor signaling pathway with the pleiotropic PPARgamma coactivator (PGC) from Tox21 10K library - cell viability counter screen (AID 1224840; active means well fitted cell-killing curve with a large enough effect in the repeat runs, not every such curve was filed as active; further: nearly all actives have a fitted effect of over 40% in size; further: potency means the concentration at half of the fitted maximal effect). The method in brief: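 Following seeding of 2,000 PGC/ERR cells/well and 6 hours' incubation, test compounds were delivered in DMSO. The plates then sat 17.5 hours at 37 C before a fluorogenic live-cell protease reagent (CellTiter-Fluor) was read after 30 min.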

Test [8] in a line: qHTS assay to identify small molecule antagonists of the estrogen related receptor signaling pathway with the pleiotropic PPARgamma coactivator (PGC) from Tox21 10K library (AID 1224841; call rule not given here; further: actives are mostly falling curves and most rising ones were filed inactive; nearly all actives have a fitted effect of over 50% in size; further: potency means the concentration at half of the fitted maximal effect). The method in brief:
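qHTS antagonist format: PGC/ERR cells, 2k/well, compound in DMSO by pin transfer after 6 h attachment, 18 h treatment at 37 C, One-Glo luminescence read at 30 min.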

Test [9] in a line: qHTS assay to identify small molecule agonists of the estrogen related receptor signaling pathway with the pleiotropic PPARgamma coactivator (PGC) from Tox21 10K library (AID 1224842). Further: nearly all actives have a fitted effect of over 15% in size. The procedure, abridged:
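PGC/ERR reporter cell line, 2,000 cells per well, incubated 6 h at 37 C before 23 nL compound in DMSO was added. After 18 h at 37 C, One-Glo luminescence read following 30 min at room temperature.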

For test [10], the target named is Thyrotropin receptor (Homo sapiens) (UniProt P16473). Briefly: qHTS assay to identify small molecule agonists of the thyroid stimulating hormone receptor (TSHR) signaling pathway (AID 1224843; calls by dose curve; further: nearly all actives have a fitted effect of over 45% in size). The method in brief:
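Steps: seed 800 TSHR-HEK293 cells per well; add test compound and hold 30 min at ambient temperature; dispense cAMP-d2 then anti-cAMP cryptate; incubate 1 h at ambient; measure fluorescence intensity.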

Chain of Luciferin 4-monooxygenase (Photinus pyralis) (P08659 whole entry, looked up): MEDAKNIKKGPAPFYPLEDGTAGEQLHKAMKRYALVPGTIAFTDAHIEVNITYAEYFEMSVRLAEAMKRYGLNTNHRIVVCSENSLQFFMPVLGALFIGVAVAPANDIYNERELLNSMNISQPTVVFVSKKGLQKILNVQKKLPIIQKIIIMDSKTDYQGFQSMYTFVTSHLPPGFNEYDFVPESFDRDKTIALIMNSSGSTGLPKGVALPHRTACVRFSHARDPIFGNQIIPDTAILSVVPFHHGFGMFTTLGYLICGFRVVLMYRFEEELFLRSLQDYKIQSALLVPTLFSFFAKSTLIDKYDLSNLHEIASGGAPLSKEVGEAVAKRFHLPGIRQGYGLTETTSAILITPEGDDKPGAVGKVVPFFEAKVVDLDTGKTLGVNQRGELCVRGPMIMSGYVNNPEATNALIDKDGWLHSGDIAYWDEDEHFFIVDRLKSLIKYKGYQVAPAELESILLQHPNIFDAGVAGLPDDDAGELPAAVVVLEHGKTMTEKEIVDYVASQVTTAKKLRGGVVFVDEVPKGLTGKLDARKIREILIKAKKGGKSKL
Chain of Thyrotropin receptor (Homo sapiens) (P16473 whole entry, looked up): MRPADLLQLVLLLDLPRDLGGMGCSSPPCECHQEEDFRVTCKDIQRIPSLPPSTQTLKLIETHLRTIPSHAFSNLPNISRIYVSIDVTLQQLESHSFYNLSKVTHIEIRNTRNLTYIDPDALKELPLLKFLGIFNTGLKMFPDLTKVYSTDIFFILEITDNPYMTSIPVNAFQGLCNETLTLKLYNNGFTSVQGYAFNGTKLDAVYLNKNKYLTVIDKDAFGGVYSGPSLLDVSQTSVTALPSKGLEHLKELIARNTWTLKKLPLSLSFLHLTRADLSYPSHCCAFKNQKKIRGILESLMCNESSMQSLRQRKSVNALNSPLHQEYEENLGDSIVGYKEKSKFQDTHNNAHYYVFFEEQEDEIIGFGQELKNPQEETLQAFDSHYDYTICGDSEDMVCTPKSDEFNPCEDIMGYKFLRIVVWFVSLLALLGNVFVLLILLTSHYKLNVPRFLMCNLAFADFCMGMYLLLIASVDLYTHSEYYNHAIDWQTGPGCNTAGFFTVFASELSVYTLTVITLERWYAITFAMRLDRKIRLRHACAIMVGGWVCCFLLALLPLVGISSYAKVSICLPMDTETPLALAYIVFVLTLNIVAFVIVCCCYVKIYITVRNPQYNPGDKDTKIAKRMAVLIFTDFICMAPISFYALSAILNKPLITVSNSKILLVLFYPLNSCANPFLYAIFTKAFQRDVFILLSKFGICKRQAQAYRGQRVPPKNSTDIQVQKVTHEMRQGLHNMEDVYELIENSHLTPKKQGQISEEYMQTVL
Chain of Nuclear receptor subfamily 1 group I member 3 (Homo sapiens) (Q14994 whole entry, looked up): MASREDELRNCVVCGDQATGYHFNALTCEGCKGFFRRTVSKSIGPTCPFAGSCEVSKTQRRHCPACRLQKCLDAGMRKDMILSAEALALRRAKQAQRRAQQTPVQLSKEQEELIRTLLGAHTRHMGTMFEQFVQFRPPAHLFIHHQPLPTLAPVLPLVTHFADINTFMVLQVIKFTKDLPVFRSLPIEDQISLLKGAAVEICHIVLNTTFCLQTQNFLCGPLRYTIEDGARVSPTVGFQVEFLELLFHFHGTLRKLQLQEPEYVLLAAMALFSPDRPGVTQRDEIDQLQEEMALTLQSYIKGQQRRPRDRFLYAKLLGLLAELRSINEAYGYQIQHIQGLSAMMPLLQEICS

Regarding `NC(=O)c1ccncc1`, the Potency entry in test [1], in test [2], in [3], in test [4], in test [5] and in test [6] was “inactive” in each case. Also, the Potency result in test [7], in [8], in [9] and in [10] was “inactive” in each case.

Consider `CC(C)C[C@H](NC(=O)[C@H](CCc1ccccc1)NC(=O)CN1CCOCC1)C(=O)N[C@@H](Cc1ccccc1)C(=O)N[C@@H](CC(C)C)C(=O)[C@@]1(C)CO1`, for which the Potency in [1] is 0.133 µM (active); in test [3], 0.376 µM (active); in test [4] it was 0.422 µM (active); in test [5], 0.119 µM (active); in test [7] it was 3.35 µM (active); in [8] it was 0.0841 µM (active). For the same compound, the Potency entry in test [2], in test [6], in test [9] and in test [10] was “inactive” each time.

Turning to `CC(C)=CCC1C(=O)N(c2ccccc2)N(c2ccccc2)C1=O`, the Potency result in test [1], in test [2], in test [3], in test [4], in test [5] and in test [6] was “inactive” each time. For the same compound, the Potency result in test [7] and in test [10] was “inactive” in each case.

Consider `NCCNCCO`, for which the Potency entry in test [1], in [2], in test [3], in test [4], in [5] and in [6] was “inactive” each time. The Potency entry in [7], in test [8], in test [9] and in test [10] was “inactive” in each case.

Take `Cc1cc(C)c(N)cc1C`: the Potency entry in test [1], in test [2], in [3], in test [4], in [5] and in test [6] was “inactive” in each case. Also, the Potency entry in [7] and in test [10] was “inactive” each time.

With `CC(=O)Nc1ccc(C)cc1C`, the Potency result in test [1], in test [2], in test [3], in [4], in test [5] and in test [6] was “inactive” throughout. For the same compound, the Potency entry in test [7], in [8], in [9] and in test [10] was “inactive” throughout.

As to `CCOC(C)=O`, the Potency entry in [1], in [2], in test [3], in test [4], in test [5] and in test [6] was “inactive” in each case. Moreover, the Potency result in [7] and in test [10] was “inactive” each time.

`CCCCN1CCCC1C(=O)Nc1c(C)cc(C)cc1C` (stereo not given): the Potency result in test [1], in [2], in [3], in test [4], in test [5] and in test [7] was “inactive” each time. For the same compound, the Potency entry in [10] was “inactive”. Besides, the Potency in [6] is 29.8 µM (active).

Turning to `CCCCCCCCCCCCCCN(CCO)CCO`, the Potency in test [1] is 61.1 µM (active); in [3], 61.1 µM (active); in test [4], 61.1 µM (active); in [5] it was 48.6 µM (active); in [7], 54.5 µM (active). Besides, the Potency entry in test [2], in [6] and in [9] was “inactive” throughout.

Take `Cc1cc(C)cc(N)c1`: the Potency result in [1], in [2], in test [3], in test [4], in test [5] and in test [6] was “inactive” each time. For the same compound, the Potency entry in [7] and in [10] was “inactive” each time.

For `C=C(C)C(=O)OCCCCCCCCCCCCC`, the Potency entry in test [1], in test [2], in test [3], in [4], in test [5] and in test [6] was “inactive” each time. Further, the Potency result in [7] and in test [10] was “inactive” each time.

Regarding `CC(=O)OCC[N+](C)(C)C`, the Potency result in test [1], in test [2], in [3], in test [4], in test [5] and in test [6] was “inactive” throughout. Also, the Potency entry in test [7] and in test [10] was “inactive” in each case.

Regarding `CC(=O)OCC(=O)NCCCOc1cccc(CN2CCCCC2)c1`, the Potency result in test [1], in [2], in test [3], in test [4], in test [5] and in test [6] was “inactive” in each case. The Potency result in [7], in [8], in test [9] and in test [10] was “inactive” in each case.

`OCCOCC#CCOCCO`: the Potency entry in [1], in test [2], in test [3], in test [4], in test [5] and in [6] was “inactive” throughout. Further, the Potency entry in [7] and in test [10] was “inactive” in each case.

For `O=C(O)c1cccc(-c2noc(-c3ccccc3F)n2)c1`, the Potency entry in [1], in [3], in test [4], in test [5], in test [7] and in test [10] was “inactive” in each case. Also, the Potency in test [2] is 0.0087 µM (active); in test [6], 0.0075 µM (active).

For `Nc1cccc2c1CN(C1CCC(=O)NC1=O)C2=O` (stereo not given), the Potency entry in test [1], in test [2], in [3], in [4], in test [5] and in test [6] was “inactive” throughout. Besides, the Potency entry in test [7] and in test [10] was “inactive” in each case.

Regarding `CCCCCC#CC(=O)OC`, the Potency result in test [1], in test [2], in test [3], in [4], in test [5] and in [6] was “inactive” each time. Further, the Potency entry in [7], in [8], in test [9] and in test [10] was “inactive” each time.

With `COC(=O)CCS`, the Potency result in test [1], in [2], in test [3], in test [4], in test [5] and in [6] was “inactive” in each case. The Potency result in test [7] and in test [10] was “inactive” in each case.

For `CC=C(Cl)Cl`, the Potency result in test [1], in test [2], in test [3], in test [4], in test [5] and in test [6] was “inactive” throughout. Moreover, the Potency entry in test [7] and in test [10] was “inactive” throughout.

Consider `C1C[C@@H]2[C@H]3CC[C@H](C3)[C@@H]2C1`, for which the Potency entry in [1], in test [2], in [3], in test [4], in test [5] and in test [6] was “inactive” each time. Also, the Potency entry in test [7] and in test [10] was “inactive” in each case.

For `CCCCCCCCN`, the Potency result in test [1], in [2], in test [3], in test [4], in test [5] and in test [6] was “inactive” in each case. For the same compound, the Potency entry in [7] and in test [10] was “inactive” in each case.

As to `CCC(C)COC(=O)CC(C)C` (stereo not given), the Potency entry in test [1], in [2], in [3], in [4], in [5] and in test [6] was “inactive” each time. Also, the Potency result in test [7] and in test [10] was “inactive” throughout.

With `O=C(Cn1ccnc1[N+](=O)[O-])NCCO`, the Potency entry in [1], in test [2], in test [3], in test [4], in [5] and in [6] was “inactive” each time. For the same compound, the Potency entry in test [7] and in [10] was “inactive” throughout.

Take `CCC(=O)OC`: the Potency entry in test [1], in test [2], in test [3], in test [4], in [5] and in test [6] was “inactive” in each case. Besides, the Potency entry in [7] and in test [10] was “inactive” throughout.

With `COC(=O)c1nc(Cl)c(Cl)nc1N`, the Potency in test [1] is 11.9 µM (active); in test [4], 29.8 µM (active); in test [5], 2.98 µM (active); in test [7], 1.68 µM (active). Moreover, the Potency result in test [2], in test [3], in test [6] and in test [9] was “inactive” throughout.

As to `N#CCCN(CCO)CCO`, the Potency result in test [1], in test [2], in [3], in test [4], in [5] and in [6] was “inactive” each time. The Potency entry in test [7] and in test [10] was “inactive” each time.
